Laboratory results taken from PubChem BioAssay (NCI).
This is part of a sample that, as a whole, favours compounds with a hit. Of some 79,000 tested, about 15% had one in any assay. Unmarked numbers belong to inactive results. The source made the active and inactive calls. Cut-off read from the data, not from the text of the source: active = growth inhibition above about 70%; inactive = the rest.

What was measured:
[1] = NCI Yeast Anticancer Drug Screen. Data for the rad52 strain (AID 147);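 note: 0% = growth of vehicle-treated control cultures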; conditions: S. cerevisiae rad52 mutant growth inhibition, active compounds read high
Outline: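 Vehicle-treated cultures served as the reference for growth inhibition of compound-exposed yeast bearing a DNA repair mutation.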

[2] = NCI Yeast Anticancer Drug Screen. Data for the wt1 strain (AID 149);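 note: 0% = growth of vehicle-treated wt1 cultures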; conditions: S. cerevisiae wt1 strain (SPY 50644) growth inhibition, active compounds read high
Outline: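 Growth inhibition read against vehicle controls after compound exposure of the wt1 yeast strain.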

[3] = NCI Yeast Anticancer Drug Screen. Data for the mgt1 strain (AID 153); conditions: S. cerevisiae mgt1 mutant growth inhibition, active compounds read high
Outline: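 mgt1 strain exposed; growth vs vehicle control recorded as inhibition.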

[4] = NCI Yeast Anticancer Drug Screen. Data for the rad50 strain (AID 155);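 note: 0% = growth of vehicle-only cultures of the same strain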; conditions: S. cerevisiae rad50 strain growth inhibition, active compounds read high
Outline: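 Readout: growth inhibition relative to vehicle-treated cultures. Compound exposure was carried out in a genetically defined yeast strain deficient in DNA damage repair.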

[5] = NCI Yeast Anticancer Drug Screen. Data for the mec2-1 strain (AID 157); conditions: S. cerevisiae mec2-1 strain, active compounds read high
Outline: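 Vehicle-treated cultures served as reference for growth inhibition of compound-exposed mec2-1 yeast.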

[6] = NCI Yeast Anticancer Drug Screen. Data for the rad14 strain (AID 159);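 note: 0% = growth of vehicle-treated control cultures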; conditions: S. cerevisiae rad14 strain growth inhibition, active compounds read high
Outline: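 Growth inhibition vs vehicle controls; genetically altered yeast strain (DNA damage repair defect) treated with test compounds.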

[7] = NCI Yeast Anticancer Drug Screen. Data for the sgs1 mgt1 strain (AID 161);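 note: 0% = growth of cultures given vehicle only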; conditions: S. cerevisiae sgs1 mgt1 strain, active compounds read high
Outline: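 Test agents were incubated with a DNA-repair-mutant yeast strain. Growth was then read and compared against vehicle-treated controls.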

[8] = NCI Yeast Anticancer Drug Screen. Data for the CLN2oe strain (AID 163);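 note: 0% = growth of vehicle-only control cultures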; conditions: S. cerevisiae CLN2oe strain, active compounds read high
Outline: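 Inhibition relative to vehicle-treated yeast is reported. Cells: strain with genetic alteration in cell-cycle control, grown with compound.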

[9] = NCI Yeast Anticancer Drug Screen. Data for the cln2 rad14 strain (AID 165);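 note: 0% = growth equal to vehicle treated cultures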; conditions: S. cerevisiae cln2 rad14 strain, active compounds read high
Outline: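 Each compound was tested on cln2 rad14 yeast. Inhibition of growth was calculated against vehicle-exposed controls.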

[10] = NCI Yeast Anticancer Drug Screen. Data for the bub3 strain (AID 167); conditions: S. cerevisiae bub3 mutant strain, active compounds read high
Outline: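 Readout: yeast growth inhibition, expressed relative to vehicle-only wells. The test organism is a mutant strain from a panel with lesions in DNA repair or checkpoint genes.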

[11] = NCI Yeast Anticancer Drug Screen. Data for the wt2 strain (AID 169);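 note: 0% = growth of vehicle-treated yeast cultures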; conditions: S. cerevisiae wt2 strain growth inhibition, active compounds read high
Outline: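 Inhibition of yeast growth was determined after compound treatment, normalised to controls receiving only vehicle.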

[12] = NCI Yeast Anticancer Drug Screen. Data for the mlh1 strain (AID 171);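 note: 0% = growth of vehicle-treated control cultures of the same strain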; conditions: S. cerevisiae mlh1 strain growth inhibition, active compounds read high
Outline: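 Vehicle-normalised growth inhibition of a repair- or checkpoint-altered yeast strain following compound treatment.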

[13] = NCI Yeast Anticancer Drug Screen. Data for the sgs1 strain (AID 173);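 note: 0% = growth of vehicle-only control cultures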; conditions: S. cerevisiae sgs1 mutant, active compounds read high
Outline: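 Screen format: yeast with repair or checkpoint alterations, compound exposure, growth read relative to vehicle.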

[14] = NCI Yeast Anticancer Drug Screen. Data for the mlh1 rad18 strain (AID 175); conditions: S. cerevisiae mlh1 rad18 strain growth inhibition, active compounds read high
Outline: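 Vehicle-treated cultures served as the reference for growth inhibition in a yeast strain carrying DNA damage repair alterations exposed to each compound.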

[15] = NCI Yeast Anticancer Drug Screen. Data for the rad18 strain (AID 177); conditions: S. cerevisiae rad18 mutant growth inhibition, active compounds read high
Outline: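 Test articles were incubated with altered yeast defective in DNA damage repair. Results are given as inhibition of growth versus vehicle.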

[16] = NCI Yeast Anticancer Drug Screen. Data for the rad50EPP+ strain (AID 151);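 note: 0% = growth of vehicle-treated control cultures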; conditions: S. cerevisiae rad50 mutant strain, active compounds read high
Outline: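 In this screen, rad50EPP+ yeast were exposed to compounds. Growth inhibition was scored against vehicle-treated controls.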

[17] = at 5.0 µM (retest, dose inferred, filed as 0.5)
[18] = at 50.0 µM (retest, dose inferred, filed as 5.0)

SMILES: O/N=C\c1c(O)ccc2ccccc12
- growth inhibition ([1]; at 1.2 µM): -4%
- growth inhibition ([1]; at 3.7 µM): 0%
- growth inhibition ([1]; at 11.0 µM): 7%
- growth inhibition ([1]; at 33.0 µM): 31%
- growth inhibition ([1]; at 100.0 µM): 72% (active)
- growth inhibition ([2]; at 1.2 µM): -2%
- growth inhibition ([2]; at 3.7 µM): -5%
- growth inhibition ([2]; at 11.0 µM): 0%
- growth inhibition ([2]; at 33.0 µM): 5%
- growth inhibition ([2]; at 100.0 µM): 22%
- growth inhibition ([3]; at 1.2 µM): -4%
- growth inhibition ([3]; at 3.7 µM): 1%
- growth inhibition ([3]; at 11.0 µM): 1%
- growth inhibition ([3]; at 33.0 µM): 7%
- growth inhibition ([3]; at 100.0 µM): 52%
- growth inhibition ([4]; at 1.2 µM): 1%
- growth inhibition ([4]; at 3.7 µM): 3%
- growth inhibition [4, 17]: -11%
- growth inhibition ([4]; at 11.0 µM): 10%
- growth inhibition ([4]; at 33.0 µM): 42%
- growth inhibition [4, 18]: 74% (active)
- growth inhibition ([4]; at 50.0 µM): 63%
- growth inhibition ([4]; at 100.0 µM): 71% (active)
- growth inhibition ([5]; at 1.2 µM): -1%
- growth inhibition ([5]; at 3.7 µM): 0%
- growth inhibition [5, 17]: -2%
- growth inhibition ([5]; at 11.0 µM): 2%
- growth inhibition ([5]; at 33.0 µM): 12%
- growth inhibition [5, 18]: 20%
- growth inhibition ([5]; at 50.0 µM): 47.4%
- growth inhibition ([5]; at 100.0 µM): 33%
- growth inhibition ([6]; at 1.2 µM): -1%
- growth inhibition ([6]; at 3.7 µM): 0%
- growth inhibition ([6]; at 11.0 µM): 7%
- growth inhibition ([6]; at 33.0 µM): 39%
- growth inhibition ([6]; at 100.0 µM): 75% (active)
- growth inhibition [7, 17]: -6%
- growth inhibition [7, 18]: 74% (active)
- growth inhibition ([7]; at 50.0 µM): 78.8% (active)
- growth inhibition ([8]; at 1.2 µM): -6%
- growth inhibition ([8]; at 3.7 µM): -6%
- growth inhibition ([8]; at 11.0 µM): -5%
- growth inhibition ([8]; at 33.0 µM): 3%
- growth inhibition ([8]; at 100.0 µM): 28%
- growth inhibition [9, 17]: -4%
- growth inhibition [9, 18]: 21%
- growth inhibition ([9]; at 50.0 µM): 10.3%
- growth inhibition ([10]; at 1.2 µM): -4%
- growth inhibition ([10]; at 3.7 µM): 0%
- growth inhibition [10, 17]: 19%
- growth inhibition ([10]; at 11.0 µM): 2%
- growth inhibition ([10]; at 33.0 µM): 11%
- growth inhibition [10, 18]: 88% (active)
- growth inhibition ([10]; at 50.0 µM): 75% (active)
- growth inhibition ([10]; at 100.0 µM): 27%
- growth inhibition ([11]; at 1.2 µM): -4%
- growth inhibition ([11]; at 3.7 µM): -2%
- growth inhibition ([11]; at 11.0 µM): -7%
- growth inhibition ([11]; at 33.0 µM): 1%
- growth inhibition ([11]; at 100.0 µM): 55%
- growth inhibition ([12]; at 1.2 µM): -3%
- growth inhibition ([12]; at 3.7 µM): -1%
- growth inhibition ([12]; at 11.0 µM): 4%
- growth inhibition ([12]; at 33.0 µM): 22%
- growth inhibition ([12]; at 100.0 µM): 65%
- growth inhibition ([13]; at 1.2 µM): 10%
- growth inhibition ([13]; at 3.7 µM): 30%
- growth inhibition ([13]; at 11.0 µM): -5%
- growth inhibition ([13]; at 33.0 µM): 41%
- growth inhibition ([13]; at 100.0 µM): 80% (active)
- growth inhibition [14, 17]: 3%
- growth inhibition [14, 18]: 89% (active)
- growth inhibition ([14]; at 50.0 µM): 73.2% (active)
- growth inhibition ([15]; at 1.2 µM): -3%
- growth inhibition ([15]; at 3.7 µM): 0%
- growth inhibition ([15]; at 11.0 µM): 6%
- growth inhibition ([15]; at 33.0 µM): 30%
- growth inhibition ([15]; at 100.0 µM): 69%

SMILES: O=[N+]([O-])c1cccc2nc3ccccc3c(NCCC[N+]3([O-])CCCCC3)c12
- growth inhibition ([1]; at 1.2 µM): 20%
- growth inhibition ([1]; at 3.7 µM): 47%
- growth inhibition ([1]; at 11.0 µM): 80% (active)
- growth inhibition ([1]; at 33.0 µM): 90% (active)
- growth inhibition ([1]; at 100.0 µM): 94% (active)
- growth inhibition ([16]; at 1.2 µM): 10%
- growth inhibition ([16]; at 3.7 µM): 36%
- growth inhibition ([16]; at 11.0 µM): 77% (active)
- growth inhibition ([16]; at 33.0 µM): 93% (active)
- growth inhibition ([16]; at 100.0 µM): 96% (active)
- growth inhibition ([3]; at 1.2 µM): 0%
- growth inhibition ([3]; at 3.7 µM): 1%
- growth inhibition ([3]; at 11.0 µM): 5%
- growth inhibition ([3]; at 33.0 µM): 7%
- growth inhibition ([3]; at 100.0 µM): 56%
- growth inhibition ([4]; at 1.2 µM): 4%
- growth inhibition ([4]; at 3.7 µM): 16%
- growth inhibition [4, 17]: 67%
- growth inhibition ([4]; at 11.0 µM): 47%
- growth inhibition ([4]; at 33.0 µM): 82% (active)
- growth inhibition [4, 18]: 93% (active)
- growth inhibition ([4]; at 50.0 µM): 81.3% (active)
- growth inhibition ([4]; at 100.0 µM): 91% (active)
- growth inhibition ([5]; at 1.2 µM): 1%
- growth inhibition ([5]; at 3.7 µM): 8%
- growth inhibition [5, 17]: 39%
- growth inhibition ([5]; at 11.0 µM): 35%
- growth inhibition ([5]; at 33.0 µM): 86% (active)
- growth inhibition [5, 18]: 98% (active)
- growth inhibition ([5]; at 50.0 µM): 96% (active)
- growth inhibition ([5]; at 100.0 µM): 96% (active)
- growth inhibition ([6]; at 1.2 µM): 6%
- growth inhibition ([6]; at 3.7 µM): 28%
- growth inhibition ([6]; at 11.0 µM): 86% (active)
- growth inhibition ([6]; at 33.0 µM): 95% (active)
- growth inhibition ([6]; at 100.0 µM): 98% (active)
- growth inhibition [7, 17]: 78% (active)
- growth inhibition [7, 18]: 96% (active)
- growth inhibition ([7]; at 50.0 µM): 93.5% (active)
- growth inhibition ([8]; at 1.2 µM): -2%
- growth inhibition ([8]; at 3.7 µM): -5%
- growth inhibition ([8]; at 11.0 µM): 46%
- growth inhibition ([8]; at 33.0 µM): 85% (active)
- growth inhibition ([8]; at 100.0 µM): 94% (active)
- growth inhibition [9, 17]: 95% (active)
- growth inhibition [9, 18]: 98% (active)
- growth inhibition ([9]; at 50.0 µM): 97.1% (active)
- growth inhibition ([10]; at 1.2 µM): -13%
- growth inhibition ([10]; at 3.7 µM): -8%
- growth inhibition [10, 17]: -4%
- growth inhibition ([10]; at 11.0 µM): 34%
- growth inhibition ([10]; at 33.0 µM): 82% (active)
- growth inhibition [10, 18]: 86% (active)
- growth inhibition ([10]; at 50.0 µM): 38.7%
- growth inhibition ([10]; at 100.0 µM): 87% (active)
- growth inhibition ([11]; at 1.2 µM): 0%
- growth inhibition ([11]; at 3.7 µM): 6%
- growth inhibition ([11]; at 11.0 µM): 25%
- growth inhibition ([11]; at 33.0 µM): 85% (active)
- growth inhibition ([11]; at 100.0 µM): 96% (active)
- growth inhibition ([12]; at 1.2 µM): 0%
- growth inhibition ([12]; at 3.7 µM): 2%
- growth inhibition ([12]; at 11.0 µM): 8%
- growth inhibition ([12]; at 33.0 µM): 28%
- growth inhibition ([12]; at 100.0 µM): 66%
- growth inhibition ([13]; at 1.2 µM): 40%
- growth inhibition ([13]; at 3.7 µM): 70% (active)
- growth inhibition ([13]; at 11.0 µM): 84% (active)
- growth inhibition ([13]; at 33.0 µM): 91% (active)
- growth inhibition ([13]; at 100.0 µM): 93% (active)
- growth inhibition [14, 17]: 84% (active)
- growth inhibition [14, 18]: 98% (active)
- growth inhibition ([14]; at 50.0 µM): 94.4% (active)
- growth inhibition ([15]; at 1.2 µM): 93% (active)
- growth inhibition ([15]; at 3.7 µM): 95% (active)
- growth inhibition ([15]; at 11.0 µM): 96% (active)
- growth inhibition ([15]; at 33.0 µM): 96% (active)
- growth inhibition ([15]; at 100.0 µM): 96% (active)
